MITF act = activators of MITF-driven TRPM1 promoter activity in SK-MEL-5 cells | SK-MEL-5 TRPM1-promoter luciferase, 24 h; % of positive control, neutral wells = 0 | activation, % at 12.5 µM | actives 0.75% (n = 300,000) | AID 588334;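 active = mean activation of at least 80% with every replicate also reaching 80%; inconclusive = mean reaches 80% but some replicate falls short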;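 also: 0% = neutral control wells and 100% = parthenolide positive control wells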
HSF1 inh = HSF1 inhibition | NIH3T3-HGL HSE-luciferase, MG132-induced, luminescence 8 h; stronger effect = lower value | activity change, negative = inhibition, % at 7.5 µM (by protocol) | actives 0.77% (n = 300,000);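 active = more than half of replicate wells show activity change below -50%, luminescence cut by over half; inconclusive = some wells, but at most half, below -50%; inactive = no replicate well below -50%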;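 also: luciferase reports HSF-1 transcriptional activity via heat shock element; 0% = median of DMSO wells and -100% = zero luminescence signal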
Wnt act = Wnt/beta-catenin pathway activation. Wnt/beta-catenin reporter cell assay, activator, plate reader. activation, % at 9.35 µM. actives 1.2% (n = 300,000). AID 743398; in the data active = activation above about 30%, passing the limit was not always enough; inconclusive = no clear call, values can overlap the other calls;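 also: 0% = neutral control wells and 100% = positive control wells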
esBAF inh = SWI/SNF esBAF complex inhibition | mouse ES cells, Bmi1-luciferase knock-in reporter, 24 h; 100% = twice the neutral-well signal | reporter increase, % at 12.5 µM | actives 2% (n = 350,000) | AID 602393; in the data active = activation above about 40%; inconclusive = no clear call, values can overlap the other calls;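 also: 0% = median of the plate's neutral control wells and 100% = double that signal; a rise in the Bmi1 reporter signal indicates esBAF inhibition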
HSF1 activator = increases HSF-1 driven luciferase reporter signal | NIH3T3-HGL HSF-1 luciferase reporter, MG132, 8 h; 100% = twice DMSO control signal | activation, % at 9 µM | actives 1.7% (n = 300,000);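 active = mean replicate activation of at least 50% with a set share of replicates each reaching 50%; inconclusive = only one of those two conditions met; inactive = mean below 50% and too few replicates reaching it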;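 also: 0% = median of the neutral control wells and 100% = twice that signal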
Numbers without * were called inactive; ? = inconclusive; . = no result given. Only some compounds are listed: those with a hit (about 3.9% of all), similar ones and a draw of the others.

SMILES	MITF act	HSF1 inh	Wnt act	esBAF inh	HSF1 activator
Cc1noc(C)c1NC(=O)Nc1ccc2c(c1)CC(=O)N([C@@H](C)CO)C[C@H](C)[C@@H](CN(C)S(=O)(=O)c1cccs1)O2	.	.	.	2	.
O=C(N/N=C/c1ccc(-c2cccc([N+](=O)[O-])c2)o1)c1ccccc1O	4	25	-2	.	58*
CC(=O)Nc1ccccc1OCC(=O)c1ccc2c(c1)OCO2	.	10	37*	?	23
Cc1c(C(=O)C(=O)NCc2cccs2)c2ccccc2n1C	9	-92*	0	.	-93
O=C(NCc1ccccn1)C(=O)Nc1ccccc1	49	7	-4	.	22
Cc1ccc(S(=O)(=O)Nc2ccc3c(c2)CC(=O)N([C@H](C)CO)C[C@@H](C)[C@@H](CN(C)C(=O)Nc2ccc(F)cc2)O3)cc1	.	.	.	6	.
CO[C@@H]1CN(C)C(=O)c2cc(NC(=O)NC(C)C)ccc2OC[C@@H](C)N(CCC(F)(F)F)C[C@@H]1C	.	.	.	0	.
CC(=O)c1c(C)[nH]c(C(=O)OCC(=O)C(C)(C)C)c1C	-7	2	0	.	-5
COc1ccc(Oc2nccc(-c3ccccc3)c2C#N)cc1	65	15	.	55*	46
COC(=O)c1cnn(-c2nc(-c3ccccc3)cs2)c1N	66	27	12	65*	23
N#Cc1c(-c2ccc3c(c2)OCO3)csc1N	17	-81*	5	27	-83
CC1CCCN(C(=O)COC(=O)c2n[nH]c3ccccc23)C1 (stereo unspecified)	?	11	.	70*	9
O=C(CCCCC(=O)Nc1ccc(F)cc1F)Nc1ccc(F)cc1F	.	3	33*	.	-4
CNC(=S)Nc1cccc(C(C)=O)c1	17	-1	16	.	4
Cc1ccc(NC(=O)Cn2nnc3ccccc32)cc1	55	13	12	.	38
COc1ccc(-c2csc(Nc3cccc(C)n3)n2)cc1C	.	42	37*	45*	98*
COc1ccc(-c2csc(NC(=O)CSc3nc(SC)ns3)n2)cc1	-9	24	3	67*	71*
Cc1ccc2nc(-c3cccc(Br)c3)c(Cc3ccccn3)n2c1	.	.	24	48*	.
CN(C)P(=O)(Nc1cccc2ccccc12)Nc1cccc2ccccc12	.	.	-11	3	.
c1ccc2[nH]c(CSc3nnc(-c4ccncc4)o3)nc2c1	-17	-46	-5	-25	-48
CCOC(=O)/C(C#N)=C/c1cc(C)n(-c2ccc(C)cc2)c1C	93*	-5	.	17	-13
Cc1ccc(Nc2nc(C(=O)N3CCC(C(=O)NC(C)C)CC3)cs2)cc1	10	12	58*	.	4
CCOC(=O)c1c(NC(=O)CSc2nc3cc(Cl)ccc3c(=O)n2Cc2ccco2)sc(C(=O)N(C)C)c1C	-6	117	-17	-3	146*
CC1CCC(=C(C#N)c2nc(-c3cc4ccccc4oc3=O)cs2)CC1 (stereo unspecified)	88*	-20	.	39	-29
O=c1c2c3c(sc2nc(NCCO)n1Cc1ccco1)CCCCC3	28	-57*	1	80*	-61
SMILES	MITF act	HSF1 inh	Wnt act	esBAF inh	HSF1 activator
CN1c2ccc(Br)cc2[C@@H]2[C@@H](CCN2C(=O)c2cccc(F)c2)[C@@H]1CO	.	.	.	-5	.
C[C@@H]1CN([C@H](C)CO)C(=O)c2cc(NS(=O)(=O)c3ccccc3)ccc2O[C@H]1CN(C)S(=O)(=O)c1ccccc1	.	.	.	2	.
CCC(=O)N1C[C@H](C)[C@H](OC)CN(C)C(=O)c2cc(NC(=O)Nc3ccccc3)ccc2OC[C@H]1C	.	.	.	-2	.
COc1ccc(-n2cccc2/C=C2/NC(=O)N(c3cccc(Cl)c3)C2=O)cc1	11	-63*	-1	.	-66
Cc1cccc(N(O)C(=O)Nc2cccc(Cl)c2)c1	.	2	0	51*	29
Cc1ccc(C(NC(=O)NCCCN2CCOCC2)=C(Cl)Cl)cc1F	-11	31	-9	-7	69*
CCCCCN=C(C)c1c(O)c2ccccc2oc1=O	64	4	-1	58*	-9
CC(=O)c1sc(NC(=O)c2ccc(F)c(F)c2)nc1C	23	17	.	8	12
CNC[C@H]1OCCCC[C@@H](C)Oc2ccc(NC(=O)C3CCCCC3)cc2C(=O)N([C@@H](C)CO)C[C@H]1C	.	.	.	-6	.
COC(=O)c1cc(NC(=O)c2c(Cl)cnn2C)cc(C(=O)OC)c1	-4	-3	-4	.	33
COc1ccc(Cl)cc1-c1cc(C(=O)NCC2CCCCC2)[nH]n1	.	.	-2	-8	.
Cc1ccc(N=C2N=C(N)c3ccccc32)cc1C	-3	-41	.	55*	-47
O=C(O)COc1ccc(/C=C/c2nc(-c3ccccc3O)n[nH]2)cc1	.	0	-2	0	-7
Cc1ccc(NC2=CC(=O)C(=O)c3ccccc32)c(C)c1	.	.	5	-11	.
O=C(COC(=O)COc1ccc(Cl)cc1Br)NC1CCCCCC1	-1	.	-7	-8	.
Cn1c(-c2nnn(-c3ccc(F)cc3)n2)cc2ccccc21	.	28	?	.	17
CO[C@H]1CN(C)C(=O)c2cc(NS(C)(=O)=O)ccc2OC[C@@H](C)N(C(=O)C2CC2)C[C@@H]1C	.	.	.	2	.
CCOc1ccc(NC(=O)CCCNC(=O)Cn2cnc3sc(C)c(C)c3c2=O)cc1	.	-64*	1	-1	-70
Cc1ccc(O)c(N=Nc2ccccc2)n1	68	22	41*	63*	37
COc1ccc(-n2nnnc2S(=O)(=O)CC(=O)N2CCCCC2)cc1	-74	.	-1	13	.
COc1ccc(CNC(=O)C(c2ccc(C)o2)N(C(=O)c2csnn2)c2ccc(C(C)C)cc2)cc1 (stereo unspecified)	0	43	.	12	71*
C[C@H]1CN([C@@H](C)CO)C(=O)Cc2cc(NC(=O)CCN3CCOCC3)ccc2O[C@H]1CN(C)Cc1ccncc1	.	.	.	0	.
COCc1cn(CC[C@@H]2CC[C@H](NC(=O)CCN3CCCCC3)[C@@H](CO)O2)nn1	.	.	.	-2	.
CCCOc1ccc(/C=N/Nc2ccc(C(=O)O)cc2)c(OCCC)c1	4	-56*	2	.	-52
C[C@@H]1CN([C@@H](C)CO)C(=O)c2cc(C#C[C@@H](C)O)cnc2O[C@@H]1CN(C)Cc1ccc(-c2ccccc2)cc1	.	.	.	4	.
SMILES	MITF act	HSF1 inh	Wnt act	esBAF inh	HSF1 activator
COc1cc(NC(=O)c2cc3ccccc3o2)ccc1NC(=O)c1ccco1	4	0	2	11	-10
O=C(NC1CCC1)[C@H]1[C@H](CO)[C@H]2Cn3c(ccc(-c4ccccc4)c3=O)[C@H]2N1CCc1ccccc1	.	.	.	2	.
C=CCn1c(-c2ccc(OC)cc2)nc2ccccc21	19	13	7	41*	10
COc1ccc2nc(N3CCCC(C(=O)NCCCN4CCN(C)CC4)C3)sc2c1 (stereo unspecified)	.	-2	1	2	-8
CCc1ccccc1NC(=O)COc1ccc2c(c1)OCO2	34	1	5	.	4
O=C(NCCCc1ccccc1)c1ccc(F)cc1	.	0	.	64*	7
O=[N+]([O-])c1ccc(CSc2nc3ccccc3[nH]2)cc1	?	67	21	72*	121*
O=C(Nc1ccc(Cl)cc1)Nc1ccccn1	69	14	21	?	25

From PubChem
